In the library only some 27% were active in any assay of this set; here they are far more common.
CYP2C19 inh = blockers of cytochrome P450 2C19 activity – biochemical, luminescence, ADME assay, primary screen; CYP2C19 Supersomes, luciferin-H EGE luminescence, 30 min; inhibition, % at 5 µM; actives 21% (n = 96,000);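 active = CYP2C19 inhibition above a set limit at 5 µM in the primary screen, cut at about 50% in these data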;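 also: plate controls were negative control wells for no effect and 2.5 mM tranylcypromine positive control for full effect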
CYP2C19 activ = human CYP2C19 activators, primary screen, biochemical, luminescence; recombinant CYP2C19, luciferin-H EGE luminescence; stronger effect = higher value; 0 = fully inhibited enzyme, 1 = untreated enzyme; Cytochrome P450 2C19 (Homo sapiens), P33261; 96,000 tested, under 10 active; AID 1025, 2008; activation factor at 5 µM;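 active = activation factor of at least 2 at 5 µM in the primary screen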;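 also: 0 = wells with 2.5 mM tranylcypromine and 1 = vehicle-only wells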
Cav3 T inh = Cav3.2 calcium influx blockers – cell-based, Fluo-4 calcium fluorescence, FDSS, MLSMR library, primary screen; actives 4% (n = 100,000); Voltage-dependent T-type calcium channel subunit alpha-1H (Homo sapiens), O95180; B-score at 10 µM; AID 449739, 2010; Cav3.2-expressing cells; stronger effect = lower value;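 active = single-dose well whose peak fluorescence ratio is a statistical outlier from its plate by either plate-standardised score or position-corrected B-score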
CYP2C9 inh = blockers of cytochrome P450 2C9 activity – biochemical, luminescence, ADME assay, primary screen | P11712 | CYP2C9 Supersomes, luciferin-H conversion | inhibition, % at 5 µM | actives 20% (n = 96,000) | AID 777, 2007;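 active = blocking of liver enzyme CYP2C9 beyond about 50% at 5 µM, limit read from the data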
Target sequence (P11712 whole entry, looked up): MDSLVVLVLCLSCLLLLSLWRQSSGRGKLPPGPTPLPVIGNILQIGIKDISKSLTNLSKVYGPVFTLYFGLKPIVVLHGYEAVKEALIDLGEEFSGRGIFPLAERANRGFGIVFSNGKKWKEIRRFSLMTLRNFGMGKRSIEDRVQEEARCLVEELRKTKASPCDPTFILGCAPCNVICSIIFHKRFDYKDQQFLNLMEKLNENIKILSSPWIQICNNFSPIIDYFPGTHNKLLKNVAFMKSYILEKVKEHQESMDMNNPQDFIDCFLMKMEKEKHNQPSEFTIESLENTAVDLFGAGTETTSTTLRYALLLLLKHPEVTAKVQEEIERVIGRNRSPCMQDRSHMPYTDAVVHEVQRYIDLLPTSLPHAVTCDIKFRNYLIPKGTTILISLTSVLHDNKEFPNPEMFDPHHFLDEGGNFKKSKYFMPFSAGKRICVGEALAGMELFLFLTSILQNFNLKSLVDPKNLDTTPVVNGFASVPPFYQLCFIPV
CYP2C9 act = human CYP2C9 activators, primary screen, biochemical, luminescence; recombinant CYP2C9, luciferin-H conversion; stronger effect = higher value; factor 1 = untreated enzyme, 0 = blocked; activation factor at 5 µM; actives 1.4% (n = 96,000); AID 1024, 2008;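 active = activation factor of 2 or more for CYP2C9 at a 5 µM dose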;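 also: 0 = sulfaphenazole-blocked wells and 1 = vehicle-only wells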
Active calls of the source: *; / = no result given.

SMILES	CYP2C19 inh	CYP2C19 activ	Cav3 T inh	CYP2C9 inh	CYP2C9 act
COCCCn1c(SCc2nnc(-c3ccc(OC)c(OC)c3)o2)nc2ccccc2c1=O	/	/	-2.2	/	/
O=C(Nc1ccccc1F)C1CCCN(S(=O)(=O)c2cccc3cccnc23)C1 (stereo not drawn)	76*	0.2	0.89	-73	1.7
CC(=O)[C@H]1CC[C@H]2[C@@H]3C[C@H](C)C4=CC(=O)CC[C@]4(C)[C@H]3[C@@H](O)C[C@]12C	/	/	0.79	/	/
CC(C)(C)n1nnnc1C(c1cccs1)N1CCN(C(=O)c2ccco2)CC1 (stereo not drawn)	34	0.7	-0.014	41	0.6
Cn1nnnc1SCc1ccc(F)cc1	56*	0.4	0.15	-5	1.1
CCCc1nc2oc3cc(OC)ccc3c(=O)c2c(=O)n1Cc1ccco1	7	0.9	1.2	-12	1.1
CCN(c1ccccc1)S(=O)(=O)c1cc(OC)ccc1OC	90*	0.1	-0.9	69*	0.3
Cc1cc2oc(C(=O)NCc3ccncc3)c(C)c2cc1C	98*	0	-0.27	97*	0
Cc1ccc(N(C(=O)CCC(=O)Nc2cc(C)on2)C(C(=O)NC2CCCC2)c2cccs2)cc1 (stereo not drawn)	95*	0.1	-4.8	89*	0.1
Cc1ccc(CN=Cc2[nH]c3ccc(Br)c(Cl)c3c2O)cc1	20	0.8	-3.1*	46	0.5
O=C(c1ccc(S(=O)(=O)N2CCCCC2)cc1)N1CCN(Cc2ccc3c(c2)OCO3)CC1	19	0.8	0.42	25	0.7
Cc1n[nH]c(C)c1N1C(=O)c2cccc3c(Br)ccc(c23)C1=O	/	/	-3.5	/	/
COC(=O)C1=C(C(=O)OC)[C@@H]2N(Cc3ccccc3)c3ccccc3[C@@]23C[C@@H](C(=O)OC)N(C(=O)c2cccs2)C3=N1	/	/	-1.4	/	/
O=C1COc2ccc(C(=O)c3ccccc3)cc2CN1	17	0.8	0.07	7	0.9
O=C(Cc1ccc(NS(=O)(=O)c2ccc(F)cc2)cc1)NCc1ccccc1	76*	0.2	-5.2*	94*	0.1
O=C(NCCc1c[nH]c2ccccc12)[C@@H]1C[C@H]1[C@@H](NP(=O)(c1ccccc1)c1ccccc1)c1ccccc1	/	/	-3.9	/	/
O=C(C1CCC(Cn2c(=S)[nH]c3ccccc3c2=O)CC1)N1CCN(c2ccccc2)CC1 (stereo not drawn)	/	/	-4.7*	/	/
COc1nn(CC(=O)N2N=C(C)CC2(O)C(F)F)cc1[N+](=O)[O-] (stereo not drawn)	/	/	0.51	/	/
COC(=O)c1c(C)[nH]c(C(=O)CSc2ccc(Cl)cc2)c1C	27	0.7	-0.15	68*	0.3
COc1ccc(-c2cc(C(F)(F)F)n3nc(C(=O)NCCCn4ccnc4)cc3n2)cc1	83*	0.2	0.44	98*	0
O=S(=O)(NCc1ccccc1)c1ccc(S(=O)(=O)N(Cc2ccccn2)Cc2ccco2)cc1	6	0.9	0.14	13	0.9
CCCCCn1nc(C)c2c(C)cc(=O)[nH]c21	/	/	0.15	/	/
CCCCNC(=O)C1CCCN1C(=O)Nc1ccccc1 (stereo not drawn)	/	/	-0.34	/	/
COc1ccc(CCNC(=O)c2c(-c3ccccc3Cl)noc2C)cc1	80*	0.2	-0.2	68*	0.3
COc1ccc2cc(CCNC(=O)C3CC3)c(=O)[nH]c2c1	4	1	/	7	0.9
SMILES	CYP2C19 inh	CYP2C19 activ	Cav3 T inh	CYP2C9 inh	CYP2C9 act
CCN(CC)S(=O)(=O)c1ccc(C(=O)Oc2ccc3c(c2)OCO3)cc1	-4	1	0.46	-1	1
COc1ccc(CCNC(=O)CN(c2ccccc2OC)S(C)(=O)=O)cc1	93*	0.1	/	97*	0
Cc1nc(-c2cccc(NS(=O)(=O)c3ccccc3)c2)cs1	97*	0	-2.2	77*	0.2
CCOc1ccc(C(C)NC(=O)Nc2ccccc2C(=O)OC)cc1 (stereo not drawn)	70*	0.3	-0.4	41	0.6
COC(C[C@H]1O[C@H]1[C@H](O)[C@@H](C)OCc1ccccc1)OC	/	/	0.52	/	/
Cc1ccc(NC(=O)C(=O)NNC(=O)c2ccccc2C)cc1Cl	9	0.9	/	-17	1.2
O=C(Nc1nnc(-c2ccc3c(c2)CCCC3)o1)c1ccccc1Cl	-2	1	/	-16	1.2
O=C(Cc1ccccc1)Nc1ccc(N2CCOCC2)cc1N1CCOCC1	29	0.7	/	16	0.8
Oc1cccc(C=NCc2ccccc2)c1O	-2	1	0.06	26	0.7
O=c1cc(-c2ccccc2)[nH]c2nc3ccccc3n12	61*	0.4	0.32	76*	0.2
O=C(N/N=C\c1ccc(Sc2ccccn2)o1)c1cccc(F)c1	59*	0.4	1.2	60*	0.4
CC(C)(C)NC(=O)c1ccc(COCC(F)(F)F)o1	-4	1	-0.45	-20	1.2
Cc1cc(C)c(S(=O)(=O)N2CCN(C)CC2)c(C)c1	7	0.9	0.43	-122	2.2*
CCN(CC)c1ccc(/C=c2/sc3nnc(-c4ccccc4C)n3c2=O)cc1	4	1	-2.9	6	0.9
O=C(OC(C(=O)NCC1CCCO1)c1ccccn1)c1cccs1 (stereo not drawn)	21	0.8	0.23	3	1
COC(=O)c1ccc(CSc2nc(-c3ccccc3)cs2)o1	25	0.8	-2.9	56*	0.4
Cc1ccc(C2Oc3ccccc3C3=C2C(c2cccs2)n2ncnc2N3)cc1 (stereo not drawn)	17	0.8	-4.6*	50	0.5
O=C(NC1CC2CCC(C1)N2Cc1ccco1)c1ccccc1 (stereo not drawn)	/	/	0.61	/	/
Cc1cc(C(=O)OCC(=O)NCCc2ccccc2)c(C)o1	76*	0.2	-0.85	88*	0.1
Cc1cc(C)c(OCCN2C(=O)NC(C)(C)C2=O)c(Cl)c1	96*	0	1.2	36	0.6
C=CCn1c(SCC(=O)Nc2cc(C)cc(C)c2)nnc1-c1cnccn1	4	1	0.28	-3	1
CCCNC(=O)CSc1nnc(C)s1	17	0.8	0.34	22	0.8
CC(=O)N=c1sc2ccccc2n1C	28	0.7	0.082	14	0.9
Cc1ccc2nsnc2c1NS(=O)(=O)c1c(C)ccc2nsnc12	35	0.6	1.5	56*	0.4
O=C(Nn1cnnc1)c1ccc(F)c(S(=O)(=O)N2CCCCC2)c1	99*	0	0.044	72*	0.3
C1CN(CC23CC4CC(CC(C4)C2)C3)CCO1	/	/	0.78	/	/

Compound activity deposited in PubChem by several laboratories.
